# Only some compounds are listed: those with a hit (about 7.3% of all), similar ones and a draw of the others.
# HCMV inh = blocks human cytomegalovirus replication; activity change, negative = inhibition, % at 57.5 µM; HFF cells, HCMV-luciferase reporter, 72 h; active compounds read low; 410,000 tested, 4.5% active; in the data active = activity change below about -60%; inconclusive = no clear call, values can overlap the other calls; inactive = above about -39%
#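 Two compound doses tested in HFFs infected with HCMV-luciferase, MOI 1 PFU/cell, 72 h at 37C. Lysate luminescence read with OneGlo; data normalized against buffer-only and 10uM Salinomycin inhibitor controls.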
# FMDV inh = foot and mouth disease virus antiviral activity; FMDV antiviral cell-based qHTS; Potency, µM (highest dose often 57.9 µM), for inactives: top-dose activity change, negative = inhibition, hits mostly inhibitors; 410,000 tested, 1.2% active; calls by dose curve; tested in HEK293T cells; note: read-out not given here; potency is the fitted concentration of half-maximal effect; nearly all actives have a fitted effect of over 45% in size
# VACV Venus inh = vaccinia inhibition (Venus reporter); AID 720580; 330,000 tested, 0.46% active; Potency, µM (highest dose often 36.5 µM), inactives show at the highest dose activity change, negative = inhibition, actives largely listed as inhibitors; Vaccinia virus Venus reporter expression, fluorescence; calls by dose curve; tested in A549 cells; note: potency is the fitted concentration of half-maximal effect; nearly all actives have a fitted effect of over 30% in size
# Vaccinia mCherry = vaccinia inhibition (mCherry reporter) | Vaccinia virus mCherry reporter infection, fluorescence | Potency, µM (titrated, usually from 36.5 µM), without a hit: at the top dose activity change, negative = inhibition, actives largely listed as inhibitors | 310,000 tested, 0.63% active; calls by dose curve; tested in A549 cells; note: potency is the fitted concentration of half-maximal effect; nearly all actives have a fitted effect of over 35% in size
# HCV inh = inhibitors of hepatitis C virus infection. Potency, µM (series often up to 41.8 µM), for the others: top-dose activity change, negative = inhibition, actives largely listed as inhibitors. Huh7.5.1 HCVcc-Cre infection, luciferase reporter, 44 h. 340,000 tested, 3.4% active. AID 651820; active = well fitted inhibition curve with a large enough effect; inconclusive = small, poorly fitted or top-dose-only effect, or another doubt; inactive = no such curve, though single readings can be large or run the other way; note: potency is the fitted concentration of half-maximal effect
#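 Compounds are dispensed onto cells plated 4 h earlier at 1,000 per well, with HCVcc-Cre virus (about 0.5 moi) added next. Following 44 h of culture, luminescent signal is measured for 15 sec after 15 min with substrate at room temperature.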
# Numbers without * were called inactive; i = inactive; ? = inconclusive; nt = not tested or not shown; + = active, no number; [ ] = another dose, or the depositor's remark. % is set by controls: 0 for no effect and ±100 for the full control effect.
SMILES,HCMV inh,FMDV inh,VACV Venus inh,Vaccinia mCherry,HCV inh
CC(C)[N+]1(C)[C@@H]2CC[C@H]1CC(OC(=O)[C@@H](CO)c1ccccc1)C2 (some centres not stated),nt,-7%,nt,nt,nt
CC(=O)c1ccccc1NC(C(=O)NCc1ccccc1)C(C)C (configuration not stated),-18,nt,nt,nt,nt
CCSc1nnc2c(n1)OC(c1sccc1C)N(C(C)=O)c1ccccc1-2 (configuration not stated),-60*,-16%,-16%,-21%,nt
COc1ccc(-c2cc(C(C)=O)c(C)n2CCC(=O)NC2CCCCC2)cc1,0,12%,-6%,-15%,nt
O=C(NC1CC1)c1cc2c(s1)-c1ccccc1OC2,?,-5%,?,?,11µM*
COc1ccc(-c2cc(C(=O)Nc3ccc(C)c(N)c3)c3ccccc3n2)cc1,-9,17%,-23%,?,11µM*
C=C(C)CN1CCN(S(=O)(=O)c2ccc(C)c(N(C)S(=O)(=O)c3ccc(C)cc3)c2C)CC1,-73*,-26%,-19%,-23%,?
Cc1cccc(NC(=O)c2ccc([N+](=O)[O-])o2)c1C,-14,-18%,?,?,?
COc1ccc(CCCc2nnc(SCC(=O)N/N=C\c3ccc(O)c(OC)c3)o2)cc1C,27,22µM*,-30%,nt,?
CN(C(=O)c1cnn(-c2nccc(-c3ccccc3C(F)(F)F)n2)c1C1CC1)C1CCOC1 (configuration not stated),nt,33%,-9%,-10%,nt
NC(=O)c1ccc(N2CCN(c3ccccc3O)CC2)c([N+](=O)[O-])c1,-21,-26%,-4%,-4%,-10%
Cc1nc2c(-c3ccccc3)c(C)nn2c(C)c1CCC(=O)NCc1ccc(F)cc1,4,-29%,-10%,1%,nt
CCOc1ccc(NCc2cccn2-c2nnc(N3CCC(C(=O)NCc4ccc(C)cc4)CC3)s2)cc1,-76*,?,?,?,nt
N#Cc1c(NC(=S)NC(=O)c2ccccc2)sc2c1CCCCC2,nt,nt,-8%,i,nt
Cc1cc(C)cc(NC(=O)N2CCC3(CC2)Oc2ccccc2C(=O)N3Cc2ccccc2F)c1,22,-22%,-20%,-10%,nt
O=C(Nc1ccc(F)cc1)N(Cc1cccs1)Cc1cc2cc3c(cc2[nH]c1=O)OCO3,-61*,18µM*,?,?,?
COc1ccc(Nc2ncnc3onc(C)c23)cc1Cl,-7,-6%,4%,7%,nt
O=S1(=O)N[C@H](c2ccccc2)COc2cc(Br)ccc21,-6,nt,nt,nt,nt
NC1=C(Br)C(=O)c2ccccc2C1=O,-86*,-19%,?,-49%,?
CCCCCCCCCCCCCCCCCCNc1ccn(C2OC(COP(=O)(O)OCC3OC(n4cc(F)c(=O)[nH]c4=O)CC3O)C(O)C2O)c(=O)n1 (configuration not stated),-88*,-5%,?,0.32µM*,?
COc1ccc(CCN(C)c2ncnc3sccc23)cc1OC,?,28µM*,nt,nt,10µM*
O=C(Nc1nc2ccc(F)cc2s1)c1nc(S(=O)(=O)Cc2ccccc2)ncc1Cl,-107*,28µM*,-26%,-29%,nt
COc1cccc(/C=C2\SC(=S)N(CCC(=O)N3CCCCC3)C2=O)c1,?,13%,nt,nt,0%
CCCC(=O)OC[C@H]1CN(C2CCCC2)S(=O)(=O)c2c(Oc3ccc(F)cc3OC)cccc2O1,-23,nt,nt,nt,nt
O=C1CCC[C@H]2[C@@H](Cc3ccccc3)[C@@H](NS(=O)(=O)c3cccs3)CC[C@]23CCCN13,0,nt,nt,nt,nt
SMILES,HCMV inh,FMDV inh,VACV Venus inh,Vaccinia mCherry,HCV inh
O=C(/C=C/c1cccnc1)c1ccc(O)cc1,-88*,0%,2%,i,-15%
CCc1cc2cc(C(=O)Nc3ccc(C)cc3)sc2s1,-67*,28%,-30%,-26%,-14%
O=C(C1=C[C@H](c2ccc3c(c2)OCO3)C[C@H](OCc2ccc(CO)cc2)O1)N1CCN(Cc2ccc3c(c2)OCO3)CC1,0,?,?,?,35µM*
COc1ccc(CN(C(=O)/C=C/C(=O)c2ccc(OC)cc2O)C(C(=O)NC2CCCCC2)c2ccncc2)cc1 (configuration not stated),-84*,2%,?,-14%,-25%
COc1ccc(CNc2ncnc3nc[nH]c23)cc1OC,nt,nt,-11%,-11%,nt
CC(=O)N1CCN(Cc2nc3cc(NC(=O)c4cccc(Br)c4)ccc3n2C)CC1,-73*,?,-11%[7.34 µM],i[7.34 µM],18µM*
CC(=O)c1nn(-c2cccc(Br)c2)cc1C(=O)c1ccc(Br)cc1,?,-3%,nt,nt,-12%
CCc1ccccc1NC(=O)C1CCCN(c2nnc(-n3c(C)ccc3C)s2)C1 (configuration not stated),-9,?,-30%,?,nt
O=[N+]([O-])c1cc(S(=O)(=O)Nc2ccc(Cl)cc2)ccc1N/N=C/c1ccncc1,-102*,-8%,?,?,-26%
COC(=O)c1ccc(Cl)cc1NC(=O)N1CC=C(c2c[nH]c3ccccc23)CC1,0,5%,-7%,-19%,nt
CC[C@H](C)Cc1cn([C@@H](CCCCNC(=O)OC(C)(C)C)C(=O)NCCCCCCCCCCC(=O)N2CCN(C(=O)OC(C)(C)C)CC2)nn1,21,14µM*,?,-14%,?
COc1ccc(Cc2nc(C(=O)Nc3ccc(F)cc3)cs2)cc1,-25,-1%,?,-18%,10µM*
C/C(=N\NC(=O)c1cc2c(s1)CCC(C)C2)c1ccncc1 (configuration not stated),?,0%,-11%,-18%,25µM*
COc1ccc(Cl)cc1NC(=O)CSc1nccn1-c1ccc(Cl)cc1,-82*,?,-20%,-7%,nt
CCOC(=O)c1ccccc1NC(=O)CSc1nccn1Cc1ccco1,?,-4%,-16%,-3%,nt
Cc1ccc(-n2c(O)c(/C=N/Nc3ccc(S(=O)(=O)N4CCOCC4)cc3[N+](=O)[O-])c3ccccc3c2=O)c(C)c1,-98*,10µM*,-30%,i,11µM*
Cc1ccc2nc(SCc3nc4c(cnn4-c4ccccc4)c(=O)[nH]3)[nH]c2c1,-83*,11µM*,-11%,-18%,?
CCOc1cc(CNCCSc2nnnn2C)ccc1OCc1ccc(Cl)cc1Cl,-99*,?,-28%,?,nt
CCc1nc(Cl)c(C#N)c2c1CCCC2,-88*,-20%,-9%,i,?
CCOc1ccccc1C(=O)Nc1cccc2ccccc12,37,4%,-20%,-13%,?
O=C(Nc1cccc(F)c1)C1CCCN(S(=O)(=O)c2cnc[nH]2)C1 (configuration not stated),-62*,-21%,nt,nt,19%
COc1ccc(NC(=O)CSc2nnc(-c3ccccc3C)n2C)cc1,-67*,-15%,nt,nt,-6%
CCCCNC(=O)CSc1nnc(C)c2c(C)n(-c3ccccc3)nc12,-35,-10%,-11%,-13%,nt
COC(=O)[C@@]1(Cc2ccccc2)[C@H]2C(=O)N(Cc3ccccc3)C(=O)[C@H]2[C@H]2CN=C(SC)N21,-12,0%,-14%,?,9%
Nc1ccc2ccc(NS(=O)(=O)N3CCCCC3)cc2c1,7,nt,nt,nt,nt
O=C(O)c1ccc(S(=O)(=O)/N=C2\C=C(Nc3ccccc3F)C(=O)c3ccccc32)cc1,-98*,?,?,?,10µM*
O=C(Nc1cc2c(cc1Cl)-c1ccc([N+](=O)[O-])cc1C2=NO)C(F)(F)F,nt,-3%,8%,-9%,?
Cc1cc(C)c(NC(=O)c2sc3nc(C)cc(C)c3c2NC(=O)c2ccccc2)c(C)c1,?,-20%,-24%,0%,nt

# From PubChem
